Hits are enriched below; roughly 20% of the tested compounds scored in any of these assays.
HCMV inh: human cytomegalovirus inhibition; HFF cells, HCMV-luciferase reporter, 72 h; active compounds read low; activity change, negative = inhibition, % at 57.5 µM; actives 4.5% (n = 410,000); AID 1259415; in the data active means activity change below about -60%; inconclusive means no clear call, values can overlap the other calls; inactive means above about -39%
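Two-dose cell screen: HFF monolayers treated with compounds and infected with luciferase-expressing HCMV at 1 PFU/cell, 72 h at 37C, then lysed for luciferase measurement.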
Pf growth 48h: P. falciparum growth inhibition at 48 hours (one generation) | Potency, µM (highest dose often 28.7 µM), actives largely listed as inhibitors | actives 5.9% (n = 310,000) | P. falciparum luciferase growth in erythrocytes, 48 h | AID 504832
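Cell-based growth assay: transgenic P. falciparum expressing firefly luciferase, cultured in red cells within RPMI 1640 containing 0.5% w/v Albumax, 24 mM bicarbonate and gentamycin. A drop in luciferase activity indicates inhibition.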
Cycloheximide cs: counter-screen hit for Shiga toxin inhibitors, cycloheximide | max response, % | cell reporter, cycloheximide protein synthesis inhibition counterscreen | actives 12% (n = 300,000); in the data active means max response mostly above about 13%, no sharp cut-off; inactive means mostly below about 14%; further: read at 38.3 µM for the half of the compounds with a filed dose
Shiga inhibitor: inhibitors of Shiga toxin in Vero cells; Vero cells, Shiga toxin protein synthesis inhibition reporter; inhibition, % at 38.7 µM; actives 9.2% (n = 290,000); AID 2315; in the data active means inhibition mostly above about 28%, no sharp cut-off; inactive means mostly below about 43%
Pf growth 96h: inhibits malaria parasite growth, 96 h; actives 6.9% (n = 320,000); P. falciparum luciferase reporter growth, 96 h; AID 504834; Potency, µM (top dose mostly 28.7 µM), hits mostly inhibitors
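P. falciparum expressing integrated firefly luciferase grown in erythrocytes (2% hematocrit, 0.05% parasitemia final) with compounds for 96 hours at 37 C, 5% CO2. Growth inhibition read as loss of luminescence after adding luciferase detection reagent.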
A number is an active result; - = inactive; ? = inconclusive; . = not tested or not shown; + = active, no number. Unless noted, the call rests on the fitted dose curve; in most records, active means well fitted inhibition curve with a large enough effect; inconclusive means small, poorly fitted or top-dose-only effect, or another doubt; inactive means no such curve, though single readings can be large or run the other way.

SMILES | HCMV inh | Pf growth 48h | Cycloheximide cs | Shiga inhibitor | Pf growth 96h
COc1ccc(-c2noc(N3CCN(c4cccc(C)c4C)CC3)n2)cc1OC | - | . | . | . | .
COC(c1ccccc1)c1nnc(CCC(=O)NCc2ccc3ncccc3c2)o1 (centres undefined) | - | - | - | - | -
CCOc1ccc(-c2c(C)nn3c(C)c(C(=O)NCCc4ccc(Cl)cc4)cnc23)cc1OCC | - | . | . | . | .
O=C(Nc1ccc(Cl)cc1)OCc1cncs1 | - | - | 60 | 121 | -
O=C(CSc1ccccn1)N/N=C/c1ccccc1[N+](=O)[O-] | - | - | 38 | 38 | -
CCCN1CCC(=O)N([C@H](CSc2ccccc2)CC(C)C)CC1 | - | - | 45 | 42 | ?
CN(c1ccc(C(=O)NCCc2ccccc2)cc1)S(C)(=O)=O | - | . | 21 | 68 | -
CCOC(=O)c1ccc(N2C(=O)Cc3ccccc3C2=O)cc1 | - | ? | - | - | -
CCOC(=O)c1ccc(N2C(=O)c3[nH]nc(-c4ccc(OCC)cc4)c3C2c2cccs2)cc1 (centres undefined) | -65 | . | . | . | .
Cc1cc(NS(=O)(=O)c2ccc(Nc3nc(-c4sc(NC(=O)c5ccccc5)nc4C)cs3)cc2)no1 | . | - | - | - | .
CC1(c2ccccc2)NC(=O)N(CC(=O)Nc2ccc3c(c2)OCO3)C1=O (centres undefined) | - | . | - | - | -
O=C(c1ccco1)c1cn(CC(=O)N2CCCCC2)c2ccccc12 | - | - | - | - | 1.65µM
COc1cccc(CNC(=O)c2cnc3sc(N4CCCC4)nn3c2=O)c1OC | - | . | . | . | .
Cc1nc2c(ccc3c([N+](=O)[O-])cccc32)c(C)c1C | - | - | 37 | - | -
Cc1ccc(-c2nc(CCNC(=O)C(=O)Nc3ccc(F)cc3F)cs2)cc1 | - | . | . | . | .
O=C(CSc1ccccn1)N/N=C/c1cc([N+](=O)[O-])ccc1O | - | ? | - | - | ?
Cc1ccsc1/C=N/n1cnc2sc(C)c(C)c2c1=O | - | - | 16 | - | -
O=C(CCCCCCCCC(=O)N/N=C/c1ccco1)N/N=C/c1ccco1 | - | - | - | - | ?
CN(C)S(=O)(=O)c1ccc(Cl)c(NC(=O)CN2CCc3ccccc3C2)c1 | -64 | - | - | - | -
CCC(=O)N1CCc2cc(Br)cc(S(=O)(=O)CCC(=O)N(CC)Cc3ccccc3)c21 | - | . | . | . | .
CCN1CCN(c2ncnc3ccc(Br)cc23)CC1 | -67 | - | - | - | -
O=C(Nc1cc(C(F)(F)F)ccc1Cl)c1cnn(-c2ccccc2)c1-n1cccc1 | - | . | . | . | .
COc1ccnc(NCc2ccc(Cl)cc2)c1C#N | ? | - | 27 | 56 | -
CCOC(=O)C(C)On1c(-c2ccc(Cl)cc2)nc2ccc([N+](=O)[O-])cc21 (centres undefined) | - | - | - | - | .
C[C@@]12C(=O)Nc3ccc(Cl)cc3C(=O)N1[C@H]1c3ccccc3OC[C@@H]1[C@@H]2c1ccccc1 | . | 13µM | . | . | 10µM
SMILES | HCMV inh | Pf growth 48h | Cycloheximide cs | Shiga inhibitor | Pf growth 96h
CC(=O)c1ccc(OCc2ccccc2)c(C)c1O | - | - | 29 | - | -
CC(C)OCCCNC(=O)CCCn1c(SCC(=O)c2ccc(F)cc2)nc2c(sc3ccccc32)c1=O | - | . | . | . | .
COc1ccc(N=Nc2c(O)[nH]c(=S)[nH]c2=O)cc1 | - | - | 31 | 110 | -
Cc1ccc(S(=O)(=O)NCC2CCC(C(=O)NC3CCCCC3)CC2)cc1 (centres undefined) | - | - | - | - | ?
CCc1nc2cc(Cl)c(Cl)cc2[nH]1 | - | - | 11 | - | -
COc1ncccc1-c1nnn(-c2ccc(C)cc2)n1 | - | - | 48.5 | 131.4 | -
COc1ccc(S(=O)(=O)N2CCC(C(=O)NCC3CC3)CC2)cc1 | - | 10.4µM | - | - | -
Cc1cc(C[n+]2ncsc2N)c2ncccc2c1 | - | - | - | - | -
CC(Sc1nnnn1-c1cccc(F)c1)C(=O)NC1CCCC1 (centres undefined) | - | - | . | . | -
CCCCCCCC(=O)Nc1cc(C(=O)NCc2ccc(C)cc2)ccc1N1CCC2(CC1)CC(c1ccccc1)=NO2 | - | - | - | - | ?
CCCN1CCC(=O)N([C@H](COc2ccccc2)CC(C)C)CC1 | - | - | - | - | -
COc1ccc(-c2nn(-c3ccccc3)cc2/C=N/Nc2ccccn2)cc1 | . | ? | - | - | ?
COc1ccccc1CNC(=O)CCn1c(=O)c2ccccc2n(CC(=O)Nc2ccc(C)cc2Cl)c1=O | - | . | . | . | .
O=C(NCCc1ccccc1)c1n[nH]c2ccccc12 | - | - | 51 | 145 | -
CCc1c(C)nc(SCC(=O)c2ccc(C)c(C)c2)[nH]c1=O | - | - | 19 | - | -
O=C(Nc1ccc([N+](=O)[O-])cc1)Nc1ccc2c(c1)OCCO2 | - | - | 55.0 | 128.8 | -
CCOC(=O)N1CCC(NC(=O)c2cnn(-c3ccc(C)cc3)c2-n2cccc2)CC1 | - | . | . | . | .
Cc1cccc(/C(N)=N/OC(=O)c2ccco2)c1 | - | . | 26 | 72 | ?
CCOc1ccccc1NS(=O)(=O)c1ccc2c(c1)NC(=O)CCS2 | - | - | - | - | ?
CCN1CCN(c2ccc(S(=O)(=O)N3CCCCC3)cc2NC(=O)c2sccc2C)CC1 | - | ? | . | . | ?
COc1cc(NC(=O)CSc2nnc3ccccn23)cc(OC)c1OC | - | . | . | . | .
COc1ccc(C(O)(C2CCCCC2)C(CN2CCOCC2)c2ccccc2)cc1 (centres undefined) | -61 | ? | - | - | -
COc1ccc(CNC(=O)C2CCN(c3nc(-c4ccccc4)nc4c3CCC4)CC2)cc1 | - | 1.85µM | - | - | ?
Cc1ccc(-n2ncc3c(N4CCN(CCO)CC4)ncnc32)cc1Cl | - | . | . | . | .
Cc1ccc(CCNC(=O)C2CCN(S(=O)(=O)N3CCCCC3)CC2)cc1 | - | - | - | - | ?
SMILES | HCMV inh | Pf growth 48h | Cycloheximide cs | Shiga inhibitor | Pf growth 96h
Nc1nc(=S)c2[nH]cnc2[nH]1 | -86 | 8.3µM | . | . | ?
COc1cc2c(cc1OC)C(C)=NC1(CCCCC1)C2 | - | ? | - | - | -
Cc1cc2c(cc1NC(=O)c1ccc(C(C)(C)C)cc1)n(C)c(=O)c(=O)n2C | - | . | . | . | .
COc1ccc(C)cc1Nc1n[n+](-c2ccccc2)c(-c2c(OC)ccc3ccccc23)s1 | -101 | 3.7µM | . | . | ?
CCN(C(=O)c1ccc(NC(=O)Cc2ccccc2)cc1)c1ccccc1 | -67 | - | - | - | ?
CCOc1ccccc1NC(=O)C(=O)NCCc1sc(-c2cccc(F)c2)nc1C | - | . | . | . | .
C[C@@H]1O[C@H](O[C@@H]2\C=C/C=C\C=C/C=C\C[C@H](C)OC(=O)/C=C\[C@H]3O[C@@H]3C[C@H](O)C[C@]3(O)C[C@@H](O)[C@@H](C(=O)O)[C@H](C2)O3)[C@@H](O)[C@H](N)[C@@H]1O (stereo in doubt) | . | - | . | . | -
O=C(COc1ccc([N+](=O)[O-])cc1)Nc1nc2c(s1)CCCC2 | - | . | . | . | .
CCN(CC)CCNC(=O)c1ccc(NC(=O)c2ccc(F)cc2F)cc1 | - | - | - | - | -
O=C(CNC(=O)c1cccs1)OCC(=O)c1ccc(Cl)cc1 | - | - | - | - | ?
CN(C)c1ccc(/C=C2/NC(=O)NC2=O)cc1 | - | - | 25.3 | + | ?
